The results in this text go back to the OligoGym collection.
Also: reference of the scale not given here.

One test addresses GABRP. Briefly: pooled miR-30 sensor sort-seq; sequence = guide strand. The following applies: shRNA.
Turning to TCAAACTGTAAGACCAATCTAG, the sensor-assay potency score (higher = more potent) came out at 0.125. Same read-out and setting: as for TAGTGATCAACATTACTGGGGT, the figure is 0.2; as for TTTCATTGTCAAGTCACTGTAG, 0.714; as for TTTGAATTGTGAAATAATCAAC, -1.06. TAGTGTAATTTCCTGTCTCCTG had a sensor-assay potency score (higher = more potent) of -0.339. Same read-out and setting: next, TAGTAATACTGACTTCTTCTAC: -0.185; AACTTGAACTTGTCGCTGGTTT: -0.459; TTGGACTCCACAATGTAAGTAT: 0.553.

TTGCCTTCAAACACCAGCCGCT returned a sensor-assay potency score (higher = more potent) of 0.206. The same measure, in the same setting: next, TAGTCAACGTTGTCGCTGGAAA: -1.15; ACAAACTTGAACTTGTCGCTGG: 0.62.

For the sequence AAATACAGAACATTCCTCCGAA, the sensor-assay potency score (higher = more potent) is 0.853. Still for that read-out and setting: next, TATGGTGGCTGTGTAGTCCATG: -0.102; TTACATCATTATCTTGTCCTGT: 0.386. The same measure, in the same setting: next, ATAATCAACAATCCTGCCCATC: -0.969. As to AAACTTGAACTTGTCGCTGGTT, the sensor-assay potency score (higher = more potent) is 0.218.

Take TTCTCGGAAGACAAACTTGAAC: the sensor-assay potency score (higher = more potent) is -1.47.

TTTTCTCGGAAGACAAACTTGA registered a sensor-assay potency score (higher = more potent) of -0.264.

The next test has as its target GALE. The description is as above. To be noted: shRNA.
Sequence TTCCAAGTCTTGTCTGCCTGGC displayed a sensor-assay potency score (higher = more potent) of -0.133. Same read-out and setting: next, TACTTTGGAAAGCTCTTTCAGA: -0.275; TCTGTAATAATCCAGAGGCTTC: -1.35. On the same count and under the same terms, as for TTGTACGGGATCTTCTTCCCAG, the figure is 0.364. Same read-out and setting: as for TGGATGACCGCCATAAAGCTGT, the figure is -0.62; as for TTTATTTTTAAATACTTTGGAA, -0.203; as for ATGAAGAACTTGGACTTGCCGT, -1.09. AACACCAGGTTCTTCACCCCGT: the sensor-assay potency score (higher = more potent) is -0.43.

For TTCCCGTACACAGTGGCTGAGC, the sensor-assay potency score (higher = more potent) is -0.834. On the same count and under the same terms, as for TGAAATAGCGCAGCAGCACTGC, the figure is -0.836. Turning to TGAAGAACTTGGACTTGCCGTA, the sensor-assay potency score (higher = more potent) was -0.185. Consider TTTTGAAGAGACGCTGTAGGGC, for which the sensor-assay potency score (higher = more potent) turned out to be 0.205. The same measure, in the same setting: next, TACTTTTTGAAGAGACGCTGTA: -0.402. Same read-out and setting: as for TCTGTGTCATAGTCATTGCCAA, the figure is -0.861; as for TACACAGTGGCTGAGCTGCTGA, -1.04; as for ATCCTCACACATCCTGTCCAGC, -0.56. Still for that read-out and setting: next, TTCCTCGATGAAGAACTTGGAC: -0.651. With TCACACATCCTGTCCAGCCCTA, the sensor-assay potency score (higher = more potent) was -0.0923. AATAGCGCAGCAGCACTGCGTT had a sensor-assay potency score (higher = more potent) of -1.17. Still for that read-out and setting: as for TAAGGCTGCAATGTGGCCCTTG, the figure is 0.223. Same read-out and setting: next, TAACTCTGTAATAATCCAGAGG: -0.909; TTCTGCTTCTGCCAGCGCCAGA: -1.44.
